Screens (PubChem)
Hits are enriched below; roughly 7.6% of the tested compounds scored in any of these assays.
Cy5 interf NS3h: Cy5 fluorescence quenchers or enhancers, artefact control for HCV NS3 helicase inhibitor project, biochemical, ChemBridge library, Cy5 readout | Cy5-dT15 DNA with NS3h, fluorescence interference; actives lie on both sides; signal over control mean, under 1 quenches | fluorescence interference ratio at 100 µM | hit rate 6% among 16,000 | AID 720488, 2013;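 active = compound fluorescence over control fluorescence at most 0.8, a quencher, or at least a set upper limit, an enhancer; inactive = ratio between 0.8 and the set upper limit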
NS3h inh CB: HCV NS3 helicase inhibitors, primary screen, biochemical, fluorescence polarization, ChemBridge library; inhibition, % at 100 µM; NS3h Cy5-dT15 DNA binding; Hepatitis C virus NS3 helicase; hit rate 1.6% among 16,000;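 active = inhibition above the average over every tested compound plus 3 SD, cut at about 40% in these data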
* hit, by the source's call.

`COc1ccc(S(=O)(=O)N2CCN(Cc3cccc(OC)c3)CC2)cc1` gave Cy5 interf NS3h 0.94 and NS3h inh CB 11.8.
`Clc1ccccc1Cc1noc(-c2ccccc2Cl)n1` gave Cy5 interf NS3h 0.918 and NS3h inh CB 2.2.
`COc1ccc2oc(C)c(C(C)=O)c2c1` gave Cy5 interf NS3h 0.74* and NS3h inh CB 15.9.
Screening CC(=O)c1ccc(Oc2ccc([N+](=O)[O-])cc2)cc1 returned Cy5 interf NS3h 0.638* and NS3h inh CB 9.6.
Screening CC(C)CN1C(=O)c2ccc(C(=O)Nc3c[nH]c(=O)[nH]c3=O)cc2C1=O returned Cy5 interf NS3h 0.664* and NS3h inh CB 5.9.
O=C(CSCC(=O)Nc1ccccc1-c1ccccc1)Nc1ccccc1 was read as Cy5 interf NS3h 0.958 and NS3h inh CB 4.2.
For CC12CC3(C)CC(C)(C1)CC(C(=O)NCCO)(C2)C3 the results were Cy5 interf NS3h 1.27* and NS3h inh CB 13.8.
`Cc1c(Cl)c(C(F)(F)F)nn1CC(=O)NCc1ccc(Cl)cc1` gave Cy5 interf NS3h 0.977 and NS3h inh CB 1.9.
CSc1[nH]c(-c2ccccc2)cc1C(C)=O was read as Cy5 interf NS3h 1.02 and NS3h inh CB 5.1.
Cc1ccc(C(O)=C2C(=O)C(=O)N(CCCC(=O)O)C2/C=C/c2ccccc2)cc1 (stereo unspecified) was read as Cy5 interf NS3h 1.02 and NS3h inh CB 8.7.
COc1ccc(CNC(=O)C(=O)NCc2ccccc2)cc1 was read as Cy5 interf NS3h 0.732* and NS3h inh CB 10.5.
For CC(=O)c1ccc(N2CCN(S(=O)(=O)c3ccccc3)CC2)c(F)c1 the results were Cy5 interf NS3h 0.785* and NS3h inh CB 8.7.
Screening COc1ccc(C2CC(C(F)(F)F)n3nc(C(=O)O)cc3N2)cc1OC (stereo unspecified) returned Cy5 interf NS3h 0.646* and NS3h inh CB -0.6.
For CCN(CC)C(=O)CN(c1cccc(Br)c1)S(=O)(=O)c1ccccc1 the results were Cy5 interf NS3h 1.02 and NS3h inh CB 8.9.
C/C(=N/N=C1\NC(=O)C(CC(=O)Nc2ccc(Cl)cc2Cl)S1)c1ccc(F)cc1 (stereo unspecified) was read as Cy5 interf NS3h 1.22* and NS3h inh CB -17.3.
COc1ccc(N=Cc2ccc(O)c(OC)c2)cc1 was read as Cy5 interf NS3h 0.8* and NS3h inh CB 10.6.
For Cc1ccc(N2NC(=O)/C(=C\c3ccc(Br)cc3)C2=O)cc1 the results were Cy5 interf NS3h 0.914 and NS3h inh CB 18.8.
For CCCC(C)NC(=O)c1ccc([N+](=O)[O-])cc1 (stereo unspecified) the results were Cy5 interf NS3h 1.02 and NS3h inh CB 3.1.
For Cc1ccc(N2C(=O)CC(NCc3cccc(Cl)c3)C2=O)cc1 (stereo unspecified) the results were Cy5 interf NS3h 1.11 and NS3h inh CB -0.3.
`CCCCOP(=O)(OCCCC)C(Nc1ccccc1)c1ccc(OC)cc1` (stereo unspecified) gave Cy5 interf NS3h 0.989 and NS3h inh CB 9.4.
Screening S=C(c1cccc(OCc2ccccc2)c1)N1CCOCC1 returned Cy5 interf NS3h 0.637* and NS3h inh CB 28.2.
CC(=O)O/N=C1/Sc2ccccc2C1=O was read as Cy5 interf NS3h 1.02 and NS3h inh CB 20.1.
For COc1cccc(-n2c(O)c(C(c3ccccn3)c3c(O)n(-c4cccc(OC)c4)c(=O)[nH]c3=O)c(=O)[nH]c2=O)c1 the results were Cy5 interf NS3h 0.925 and NS3h inh CB 6.7.
`Cc1ccc(C2CC(C(F)(F)F)n3nc(C(=O)Nc4ccc(F)cc4F)cc3N2)cc1` (stereo unspecified) gave Cy5 interf NS3h 0.569* and NS3h inh CB 2.2.
For CC(=O)c1ccc(NC(=S)NC(=O)/C=C/c2ccccc2)cc1 the results were Cy5 interf NS3h 1.06 and NS3h inh CB 5.1.
Fc1ccc(-c2nnc(-c3ccco3)o2)cc1 was read as Cy5 interf NS3h 0.993 and NS3h inh CB -9.4.
Screening O=C(Oc1cccc2ccccc12)c1ccco1 returned Cy5 interf NS3h 0.57* and NS3h inh CB 3.1.
`CCc1ccc(NC(=S)NC(=O)/C=C/c2ccccc2)cc1` gave Cy5 interf NS3h 0.898 and NS3h inh CB 48.9*.
O=C(c1nn2c(c1Cl)NC(c1ccccc1)CC2C(F)(F)F)N1CCN(c2ccc(F)cc2)CC1 (stereo unspecified) was read as Cy5 interf NS3h 0.99 and NS3h inh CB 28.4.
`N/C(=N\OCC(=O)Nc1ccc(F)cc1)c1nonc1N` gave Cy5 interf NS3h 1 and NS3h inh CB 0.0.
Screening CCC(C(=O)Nc1cccc(C)c1)c1ccccc1 (stereo unspecified) returned Cy5 interf NS3h 0.965 and NS3h inh CB 9.9.
`O=c1cc(-c2ccccc2)c2cc(Cl)ccc2[nH]1` gave Cy5 interf NS3h 1.08 and NS3h inh CB -13.0.
For Cc1ccc(-c2[nH]n3c(=O)cc(-c4ccccc4)nc3c2C)cc1 the results were Cy5 interf NS3h 0.902 and NS3h inh CB -12.7.
`CCOC(=O)COc1ccc(/C=C2/C(=O)NN(c3ccc(I)cc3)C2=O)cc1OC` gave Cy5 interf NS3h 0.877 and NS3h inh CB 3.2.
COc1ccc(C2C(=C(O)c3ccc(F)cc3)C(=O)C(=O)N2c2nncs2)cc1 (stereo unspecified) was read as Cy5 interf NS3h 0.987 and NS3h inh CB 5.7.
For C=CCc1ccccc1OCCOc1cccc(/C=C2/SC(=S)N(C)C2=O)c1 the results were Cy5 interf NS3h 1.24* and NS3h inh CB 15.7.
For Cc1cc(Nc2cccc(O)c2)n2ncnc2n1 the results were Cy5 interf NS3h 0.692* and NS3h inh CB 8.7.
CC(O)c1cccc(NC(=O)c2cc3n(n2)C(C(F)(F)F)CC(c2ccc(F)cc2)N3)c1 (stereo unspecified) was read as Cy5 interf NS3h 0.959 and NS3h inh CB 14.7.
`CC(=O)c1ccc(-n2c(C)ccc2C)cc1` gave Cy5 interf NS3h 1.06 and NS3h inh CB 0.4.
For O=[N+]([O-])c1ccc(-c2nc(-c3ccccc3)c(-c3cccs3)[nH]2)cc1 the results were Cy5 interf NS3h 0.995 and NS3h inh CB 11.7.
Screening O=C(CSc1ccccn1)OCC(=O)c1ccc(Br)cc1 returned Cy5 interf NS3h 0.637* and NS3h inh CB 4.0.
For Cn1c(O)c(N=NS(=O)(=O)c2ccccc2)c2ccccc21 the results were Cy5 interf NS3h 1 and NS3h inh CB -4.6.
For COc1cccc(NC(=O)COc2cc(C)c(Cl)c(C)c2)c1 the results were Cy5 interf NS3h 0.877 and NS3h inh CB 10.5.
CCC(=O)Nc1ccc(NC(=O)c2cccc(Cl)c2Cl)cc1 was read as Cy5 interf NS3h 1.03 and NS3h inh CB 16.2.
Screening CN(C)c1ccc(/C=C/C(=O)/C=C/c2ccc(N(C)C)cc2)cc1 returned Cy5 interf NS3h 0.977 and NS3h inh CB 5.8.
For CCCCOC(=O)c1ccc(NC(=O)c2cccc(Cl)c2Cl)cc1 the results were Cy5 interf NS3h 0.689* and NS3h inh CB 20.4.
For CC1(C)CC(=O)C2=C(C1)OC1=C(C(=O)CC(C)(C)C1)C2c1cccc([N+](=O)[O-])c1 the results were Cy5 interf NS3h 1.01 and NS3h inh CB 14.9.
Screening CCOc1ccc(C(=O)NC(C)(C)C)cc1Cl returned Cy5 interf NS3h 1.03 and NS3h inh CB -3.0.
For Cc1cc(OCC(=O)Nc2ccccc2[N+](=O)[O-])cc(C)c1Cl the results were Cy5 interf NS3h 0.732* and NS3h inh CB 16.8.
Screening COc1ccc(CN2CCN(S(C)(=O)=O)CC2)cc1OCc1ccccc1 returned Cy5 interf NS3h 1.04 and NS3h inh CB 5.0.
COc1cc(CC(=O)O)c([N+](=O)[O-])cc1OC was read as Cy5 interf NS3h 0.653* and NS3h inh CB -3.4.
